Experimental data as given in the supplement of paper PMC11732987, “Enantioselective OTUD7B fragment discovery through chemoproteomics screening and high-throughput optimisation” (Communications Chemistry, 2025).

How the values were obtained:
Assay in all cases: log2 ratio of Biotin-Ahx-Ub-VS probe labelling (fragment/DMSO); higher = less target engagement (more negative = stronger competition), active = hit call of the paper (q ≤ 0.05, log2 ratio ≤ -1)
Conditions in all cases: compound concentration: 200 uM; treatment time: 3 h
[1] = biological target: T1, USP42 (UniProt Q9H9J4)
T1 sequence (whole entry): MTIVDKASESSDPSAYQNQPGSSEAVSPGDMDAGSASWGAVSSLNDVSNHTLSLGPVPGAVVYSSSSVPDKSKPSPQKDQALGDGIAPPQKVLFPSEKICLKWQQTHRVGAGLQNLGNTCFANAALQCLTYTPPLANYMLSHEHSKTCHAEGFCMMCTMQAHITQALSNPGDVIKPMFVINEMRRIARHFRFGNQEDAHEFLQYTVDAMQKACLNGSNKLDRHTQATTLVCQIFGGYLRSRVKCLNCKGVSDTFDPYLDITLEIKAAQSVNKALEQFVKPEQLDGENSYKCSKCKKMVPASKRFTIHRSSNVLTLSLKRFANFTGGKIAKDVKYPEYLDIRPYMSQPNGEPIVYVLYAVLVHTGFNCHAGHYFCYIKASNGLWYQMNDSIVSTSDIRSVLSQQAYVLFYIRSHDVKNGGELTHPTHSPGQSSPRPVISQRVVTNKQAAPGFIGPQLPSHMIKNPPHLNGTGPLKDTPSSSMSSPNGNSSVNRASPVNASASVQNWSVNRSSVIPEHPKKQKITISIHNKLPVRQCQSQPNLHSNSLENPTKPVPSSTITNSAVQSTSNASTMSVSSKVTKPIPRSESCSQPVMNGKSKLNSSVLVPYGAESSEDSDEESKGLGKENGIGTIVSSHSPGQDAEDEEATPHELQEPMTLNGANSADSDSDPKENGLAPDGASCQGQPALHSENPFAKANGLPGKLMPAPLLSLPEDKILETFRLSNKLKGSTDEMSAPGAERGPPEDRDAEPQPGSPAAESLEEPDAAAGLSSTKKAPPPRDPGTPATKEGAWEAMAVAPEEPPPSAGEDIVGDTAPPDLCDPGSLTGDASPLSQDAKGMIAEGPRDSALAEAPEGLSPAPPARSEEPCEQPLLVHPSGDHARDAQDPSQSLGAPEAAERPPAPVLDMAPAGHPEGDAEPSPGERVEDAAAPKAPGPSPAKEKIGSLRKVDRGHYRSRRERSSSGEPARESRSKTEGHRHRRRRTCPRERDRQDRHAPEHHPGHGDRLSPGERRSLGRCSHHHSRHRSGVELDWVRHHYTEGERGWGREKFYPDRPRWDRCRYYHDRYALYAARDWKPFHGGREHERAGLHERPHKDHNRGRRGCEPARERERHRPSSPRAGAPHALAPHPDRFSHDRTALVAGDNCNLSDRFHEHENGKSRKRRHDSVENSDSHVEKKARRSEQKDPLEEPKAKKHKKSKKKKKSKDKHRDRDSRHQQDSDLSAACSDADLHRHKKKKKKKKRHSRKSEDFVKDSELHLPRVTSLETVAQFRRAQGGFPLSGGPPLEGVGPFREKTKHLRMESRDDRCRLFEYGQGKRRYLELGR
Procedure, shortened: (§1)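 Labelled DUBs from HEK293T lysate were NeutrAvidin-enriched, digested with LysC and trypsin, and run by diaPASEF LC-MS/MS. Before that, each 495 µg sample in Tris/CHAPS/IGEPAL buffer with protease inhibitors was treated in triplicate with fragment at 200 µM or vehicle for 3 h, then with Biotin-Ahx-Ub-VS at 0.5 µM final for 1 h. Values are average log2 ratios of fragment over vehicle by unpaired t-test, based on global-median-normalised Spectronaut label-free quantities from proteins with ≥2 unique peptides.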

[2] = biological target: USP46 (UniProt P62068)
Chain of USP46 (P62068 whole entry): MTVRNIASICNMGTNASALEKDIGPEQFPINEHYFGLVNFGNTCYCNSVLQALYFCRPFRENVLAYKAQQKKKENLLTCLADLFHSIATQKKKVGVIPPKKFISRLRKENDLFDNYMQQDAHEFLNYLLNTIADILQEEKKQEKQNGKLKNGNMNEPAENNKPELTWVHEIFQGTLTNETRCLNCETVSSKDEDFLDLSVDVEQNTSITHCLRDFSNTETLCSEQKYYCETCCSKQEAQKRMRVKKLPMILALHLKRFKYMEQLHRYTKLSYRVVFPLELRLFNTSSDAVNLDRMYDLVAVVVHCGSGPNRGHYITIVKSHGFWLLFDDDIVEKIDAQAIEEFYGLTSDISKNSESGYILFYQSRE
Procedure, shortened: as §1

[3] = biological target: T2, USP47 (UniProt Q96K76)
T2 sequence (whole entry): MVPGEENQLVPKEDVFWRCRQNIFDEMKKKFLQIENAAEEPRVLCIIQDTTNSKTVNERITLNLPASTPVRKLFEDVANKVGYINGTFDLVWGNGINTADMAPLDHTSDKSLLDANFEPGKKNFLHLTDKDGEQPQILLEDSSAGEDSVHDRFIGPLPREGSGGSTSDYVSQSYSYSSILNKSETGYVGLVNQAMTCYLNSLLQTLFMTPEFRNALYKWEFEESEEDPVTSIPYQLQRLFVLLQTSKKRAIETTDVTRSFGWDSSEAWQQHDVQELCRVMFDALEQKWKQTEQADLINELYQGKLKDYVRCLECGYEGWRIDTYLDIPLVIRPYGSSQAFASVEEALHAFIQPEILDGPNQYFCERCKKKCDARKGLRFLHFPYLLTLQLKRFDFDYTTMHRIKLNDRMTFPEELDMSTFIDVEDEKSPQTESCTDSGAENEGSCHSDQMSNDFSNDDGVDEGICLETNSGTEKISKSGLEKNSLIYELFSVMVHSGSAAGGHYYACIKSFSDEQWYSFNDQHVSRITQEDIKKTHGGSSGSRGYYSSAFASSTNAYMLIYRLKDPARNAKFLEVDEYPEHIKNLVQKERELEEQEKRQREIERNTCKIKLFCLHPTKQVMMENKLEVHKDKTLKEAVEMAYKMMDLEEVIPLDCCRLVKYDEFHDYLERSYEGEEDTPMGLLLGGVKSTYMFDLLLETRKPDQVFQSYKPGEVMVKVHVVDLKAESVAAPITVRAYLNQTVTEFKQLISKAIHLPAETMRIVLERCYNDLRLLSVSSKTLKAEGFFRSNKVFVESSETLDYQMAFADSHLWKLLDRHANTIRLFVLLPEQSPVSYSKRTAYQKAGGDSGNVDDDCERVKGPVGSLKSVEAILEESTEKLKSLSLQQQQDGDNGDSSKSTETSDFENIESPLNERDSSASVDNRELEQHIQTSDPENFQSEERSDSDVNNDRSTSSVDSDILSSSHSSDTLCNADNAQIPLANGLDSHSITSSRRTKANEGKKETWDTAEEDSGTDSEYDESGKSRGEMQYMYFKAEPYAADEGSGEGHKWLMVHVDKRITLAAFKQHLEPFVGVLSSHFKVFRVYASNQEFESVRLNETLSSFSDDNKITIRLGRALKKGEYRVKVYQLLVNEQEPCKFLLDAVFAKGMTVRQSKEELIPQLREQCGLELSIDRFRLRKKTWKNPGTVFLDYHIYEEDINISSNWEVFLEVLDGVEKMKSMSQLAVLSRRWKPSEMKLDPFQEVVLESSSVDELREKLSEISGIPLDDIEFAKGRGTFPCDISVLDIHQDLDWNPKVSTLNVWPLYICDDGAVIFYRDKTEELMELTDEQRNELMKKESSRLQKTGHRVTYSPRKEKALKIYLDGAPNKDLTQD
Procedure, shortened: as §1

[4] = biological target: T3, USP48 (UniProt Q86UV5)
T3 sequence (whole entry): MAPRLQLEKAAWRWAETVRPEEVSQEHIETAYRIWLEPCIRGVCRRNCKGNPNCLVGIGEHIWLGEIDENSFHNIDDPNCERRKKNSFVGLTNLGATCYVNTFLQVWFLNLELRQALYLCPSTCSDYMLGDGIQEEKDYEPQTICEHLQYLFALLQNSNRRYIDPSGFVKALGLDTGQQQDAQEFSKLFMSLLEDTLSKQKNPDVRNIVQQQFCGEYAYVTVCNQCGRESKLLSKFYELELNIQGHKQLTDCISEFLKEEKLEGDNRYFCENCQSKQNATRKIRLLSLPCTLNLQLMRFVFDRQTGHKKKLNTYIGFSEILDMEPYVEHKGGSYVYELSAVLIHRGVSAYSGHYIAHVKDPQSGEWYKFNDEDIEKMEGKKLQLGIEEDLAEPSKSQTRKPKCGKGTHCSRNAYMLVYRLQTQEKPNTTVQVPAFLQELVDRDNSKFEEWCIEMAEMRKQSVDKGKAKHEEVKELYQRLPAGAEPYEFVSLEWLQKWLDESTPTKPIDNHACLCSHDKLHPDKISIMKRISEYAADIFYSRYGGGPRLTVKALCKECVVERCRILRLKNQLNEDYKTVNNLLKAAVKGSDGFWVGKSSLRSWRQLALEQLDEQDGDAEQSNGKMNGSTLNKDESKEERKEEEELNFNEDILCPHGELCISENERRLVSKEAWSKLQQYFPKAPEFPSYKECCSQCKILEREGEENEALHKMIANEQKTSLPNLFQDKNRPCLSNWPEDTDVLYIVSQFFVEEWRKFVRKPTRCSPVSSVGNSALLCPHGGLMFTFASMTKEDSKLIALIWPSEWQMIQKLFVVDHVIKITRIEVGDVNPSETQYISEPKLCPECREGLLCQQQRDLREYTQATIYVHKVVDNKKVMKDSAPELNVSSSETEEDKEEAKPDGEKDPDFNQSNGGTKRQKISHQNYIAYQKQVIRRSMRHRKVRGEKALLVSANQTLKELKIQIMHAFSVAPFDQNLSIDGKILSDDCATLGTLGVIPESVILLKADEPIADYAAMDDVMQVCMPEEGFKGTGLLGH
Procedure, shortened: as §1

[5] = biological target: T4, USP5 (UniProt P45974)
T4 sequence (whole entry): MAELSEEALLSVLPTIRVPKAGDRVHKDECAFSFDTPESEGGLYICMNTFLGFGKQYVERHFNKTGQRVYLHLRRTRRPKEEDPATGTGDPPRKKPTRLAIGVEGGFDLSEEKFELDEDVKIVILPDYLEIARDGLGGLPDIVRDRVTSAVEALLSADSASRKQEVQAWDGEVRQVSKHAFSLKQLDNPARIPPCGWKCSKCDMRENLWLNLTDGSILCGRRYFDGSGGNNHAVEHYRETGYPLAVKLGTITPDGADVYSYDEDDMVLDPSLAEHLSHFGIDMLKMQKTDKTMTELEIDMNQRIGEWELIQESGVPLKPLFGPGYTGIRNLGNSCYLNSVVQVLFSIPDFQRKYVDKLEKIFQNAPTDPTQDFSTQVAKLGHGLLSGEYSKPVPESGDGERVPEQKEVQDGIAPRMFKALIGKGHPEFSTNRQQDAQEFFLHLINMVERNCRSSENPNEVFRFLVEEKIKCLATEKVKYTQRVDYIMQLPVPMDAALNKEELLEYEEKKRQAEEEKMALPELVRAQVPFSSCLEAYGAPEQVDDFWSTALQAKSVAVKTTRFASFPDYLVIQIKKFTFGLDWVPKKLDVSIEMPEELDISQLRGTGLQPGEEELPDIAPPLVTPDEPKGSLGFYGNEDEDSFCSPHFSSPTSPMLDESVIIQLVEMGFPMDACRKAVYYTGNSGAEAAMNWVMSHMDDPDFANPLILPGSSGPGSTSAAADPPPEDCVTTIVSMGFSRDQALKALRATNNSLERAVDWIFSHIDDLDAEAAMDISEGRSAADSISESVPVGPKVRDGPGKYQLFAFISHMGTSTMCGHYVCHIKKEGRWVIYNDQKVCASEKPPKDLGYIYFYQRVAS
Procedure, shortened: as §1

[6] = biological target: USP54 (UniProt Q70EL1)
Chain of USP54 (Q70EL1 whole entry): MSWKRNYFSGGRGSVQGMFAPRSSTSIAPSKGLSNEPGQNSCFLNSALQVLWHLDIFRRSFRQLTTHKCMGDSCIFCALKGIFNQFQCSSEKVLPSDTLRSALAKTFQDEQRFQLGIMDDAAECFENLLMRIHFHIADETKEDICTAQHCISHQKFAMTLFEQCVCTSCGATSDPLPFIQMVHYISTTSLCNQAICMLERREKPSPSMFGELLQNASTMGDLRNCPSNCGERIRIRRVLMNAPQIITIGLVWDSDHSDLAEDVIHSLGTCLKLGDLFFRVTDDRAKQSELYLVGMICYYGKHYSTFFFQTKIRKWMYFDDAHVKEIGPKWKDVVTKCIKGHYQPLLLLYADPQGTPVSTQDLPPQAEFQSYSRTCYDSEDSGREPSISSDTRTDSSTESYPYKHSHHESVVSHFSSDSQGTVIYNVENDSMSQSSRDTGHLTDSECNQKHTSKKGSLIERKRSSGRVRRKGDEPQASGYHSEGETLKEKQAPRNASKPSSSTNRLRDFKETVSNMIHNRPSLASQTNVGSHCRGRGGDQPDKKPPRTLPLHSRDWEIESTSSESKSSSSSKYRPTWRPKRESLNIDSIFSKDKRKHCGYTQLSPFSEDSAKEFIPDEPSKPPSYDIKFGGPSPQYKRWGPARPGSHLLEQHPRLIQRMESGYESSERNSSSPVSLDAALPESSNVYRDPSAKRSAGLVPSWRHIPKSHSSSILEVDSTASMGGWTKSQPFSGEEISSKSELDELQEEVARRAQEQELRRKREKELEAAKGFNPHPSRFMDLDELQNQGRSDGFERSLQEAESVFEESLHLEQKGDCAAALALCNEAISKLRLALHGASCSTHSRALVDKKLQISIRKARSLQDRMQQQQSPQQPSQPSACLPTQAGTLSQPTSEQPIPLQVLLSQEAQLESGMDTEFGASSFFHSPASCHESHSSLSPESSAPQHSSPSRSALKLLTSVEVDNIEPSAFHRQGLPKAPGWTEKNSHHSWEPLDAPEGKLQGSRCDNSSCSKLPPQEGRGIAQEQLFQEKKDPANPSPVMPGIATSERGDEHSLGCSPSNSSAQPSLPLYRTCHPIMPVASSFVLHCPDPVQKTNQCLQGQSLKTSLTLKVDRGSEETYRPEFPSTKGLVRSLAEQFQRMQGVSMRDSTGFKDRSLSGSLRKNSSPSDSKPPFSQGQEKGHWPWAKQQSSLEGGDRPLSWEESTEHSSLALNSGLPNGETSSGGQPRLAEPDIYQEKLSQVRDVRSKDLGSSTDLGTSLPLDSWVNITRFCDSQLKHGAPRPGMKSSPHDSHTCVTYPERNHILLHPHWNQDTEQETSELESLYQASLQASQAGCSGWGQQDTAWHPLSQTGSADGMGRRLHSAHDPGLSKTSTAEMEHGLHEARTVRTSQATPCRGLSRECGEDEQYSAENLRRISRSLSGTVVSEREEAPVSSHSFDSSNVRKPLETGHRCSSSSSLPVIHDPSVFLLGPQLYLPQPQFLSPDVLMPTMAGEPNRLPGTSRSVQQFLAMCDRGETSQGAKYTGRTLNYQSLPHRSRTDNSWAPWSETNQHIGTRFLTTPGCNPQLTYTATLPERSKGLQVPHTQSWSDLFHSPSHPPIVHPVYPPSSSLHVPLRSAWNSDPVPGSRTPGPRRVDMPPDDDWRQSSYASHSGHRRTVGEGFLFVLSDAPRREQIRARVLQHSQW
Procedure, shortened: as §1

[7] = biological target: USP7 (UniProt Q93009)
Procedure, shortened: as §1

[8] = biological target: T5, USP8 (UniProt P40818)
T5 sequence (whole entry): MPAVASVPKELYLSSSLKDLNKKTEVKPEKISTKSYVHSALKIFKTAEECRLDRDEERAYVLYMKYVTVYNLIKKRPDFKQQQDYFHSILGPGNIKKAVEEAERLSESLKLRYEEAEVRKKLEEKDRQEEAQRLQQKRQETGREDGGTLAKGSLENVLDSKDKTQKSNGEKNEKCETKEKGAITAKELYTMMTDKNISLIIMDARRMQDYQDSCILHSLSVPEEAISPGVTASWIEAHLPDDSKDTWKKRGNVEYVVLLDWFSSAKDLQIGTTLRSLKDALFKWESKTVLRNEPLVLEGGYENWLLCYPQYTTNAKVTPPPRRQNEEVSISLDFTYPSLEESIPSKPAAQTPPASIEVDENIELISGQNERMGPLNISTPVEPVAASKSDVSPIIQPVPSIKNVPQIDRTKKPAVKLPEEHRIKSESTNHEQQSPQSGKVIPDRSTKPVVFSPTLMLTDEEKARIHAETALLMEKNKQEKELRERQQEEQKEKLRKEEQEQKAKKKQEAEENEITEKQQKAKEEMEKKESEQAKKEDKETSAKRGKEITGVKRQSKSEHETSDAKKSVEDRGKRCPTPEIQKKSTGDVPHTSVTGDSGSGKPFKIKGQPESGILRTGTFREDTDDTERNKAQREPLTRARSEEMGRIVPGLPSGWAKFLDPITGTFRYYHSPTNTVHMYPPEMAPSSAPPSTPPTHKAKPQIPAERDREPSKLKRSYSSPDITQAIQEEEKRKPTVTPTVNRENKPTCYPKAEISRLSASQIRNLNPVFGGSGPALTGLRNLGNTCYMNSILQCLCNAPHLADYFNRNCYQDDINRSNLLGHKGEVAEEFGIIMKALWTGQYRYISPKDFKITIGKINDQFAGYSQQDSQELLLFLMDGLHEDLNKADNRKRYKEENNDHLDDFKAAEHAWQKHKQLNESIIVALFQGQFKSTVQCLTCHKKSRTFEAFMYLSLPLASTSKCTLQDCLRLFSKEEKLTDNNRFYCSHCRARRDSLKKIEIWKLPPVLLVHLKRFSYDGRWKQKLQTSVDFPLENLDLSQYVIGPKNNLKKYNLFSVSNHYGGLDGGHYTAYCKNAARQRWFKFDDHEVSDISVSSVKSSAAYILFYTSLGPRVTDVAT
Procedure, shortened: as §1

[9] = biological target: USP9X (UniProt Q93008)
Chain of USP9X (Q93008 whole entry): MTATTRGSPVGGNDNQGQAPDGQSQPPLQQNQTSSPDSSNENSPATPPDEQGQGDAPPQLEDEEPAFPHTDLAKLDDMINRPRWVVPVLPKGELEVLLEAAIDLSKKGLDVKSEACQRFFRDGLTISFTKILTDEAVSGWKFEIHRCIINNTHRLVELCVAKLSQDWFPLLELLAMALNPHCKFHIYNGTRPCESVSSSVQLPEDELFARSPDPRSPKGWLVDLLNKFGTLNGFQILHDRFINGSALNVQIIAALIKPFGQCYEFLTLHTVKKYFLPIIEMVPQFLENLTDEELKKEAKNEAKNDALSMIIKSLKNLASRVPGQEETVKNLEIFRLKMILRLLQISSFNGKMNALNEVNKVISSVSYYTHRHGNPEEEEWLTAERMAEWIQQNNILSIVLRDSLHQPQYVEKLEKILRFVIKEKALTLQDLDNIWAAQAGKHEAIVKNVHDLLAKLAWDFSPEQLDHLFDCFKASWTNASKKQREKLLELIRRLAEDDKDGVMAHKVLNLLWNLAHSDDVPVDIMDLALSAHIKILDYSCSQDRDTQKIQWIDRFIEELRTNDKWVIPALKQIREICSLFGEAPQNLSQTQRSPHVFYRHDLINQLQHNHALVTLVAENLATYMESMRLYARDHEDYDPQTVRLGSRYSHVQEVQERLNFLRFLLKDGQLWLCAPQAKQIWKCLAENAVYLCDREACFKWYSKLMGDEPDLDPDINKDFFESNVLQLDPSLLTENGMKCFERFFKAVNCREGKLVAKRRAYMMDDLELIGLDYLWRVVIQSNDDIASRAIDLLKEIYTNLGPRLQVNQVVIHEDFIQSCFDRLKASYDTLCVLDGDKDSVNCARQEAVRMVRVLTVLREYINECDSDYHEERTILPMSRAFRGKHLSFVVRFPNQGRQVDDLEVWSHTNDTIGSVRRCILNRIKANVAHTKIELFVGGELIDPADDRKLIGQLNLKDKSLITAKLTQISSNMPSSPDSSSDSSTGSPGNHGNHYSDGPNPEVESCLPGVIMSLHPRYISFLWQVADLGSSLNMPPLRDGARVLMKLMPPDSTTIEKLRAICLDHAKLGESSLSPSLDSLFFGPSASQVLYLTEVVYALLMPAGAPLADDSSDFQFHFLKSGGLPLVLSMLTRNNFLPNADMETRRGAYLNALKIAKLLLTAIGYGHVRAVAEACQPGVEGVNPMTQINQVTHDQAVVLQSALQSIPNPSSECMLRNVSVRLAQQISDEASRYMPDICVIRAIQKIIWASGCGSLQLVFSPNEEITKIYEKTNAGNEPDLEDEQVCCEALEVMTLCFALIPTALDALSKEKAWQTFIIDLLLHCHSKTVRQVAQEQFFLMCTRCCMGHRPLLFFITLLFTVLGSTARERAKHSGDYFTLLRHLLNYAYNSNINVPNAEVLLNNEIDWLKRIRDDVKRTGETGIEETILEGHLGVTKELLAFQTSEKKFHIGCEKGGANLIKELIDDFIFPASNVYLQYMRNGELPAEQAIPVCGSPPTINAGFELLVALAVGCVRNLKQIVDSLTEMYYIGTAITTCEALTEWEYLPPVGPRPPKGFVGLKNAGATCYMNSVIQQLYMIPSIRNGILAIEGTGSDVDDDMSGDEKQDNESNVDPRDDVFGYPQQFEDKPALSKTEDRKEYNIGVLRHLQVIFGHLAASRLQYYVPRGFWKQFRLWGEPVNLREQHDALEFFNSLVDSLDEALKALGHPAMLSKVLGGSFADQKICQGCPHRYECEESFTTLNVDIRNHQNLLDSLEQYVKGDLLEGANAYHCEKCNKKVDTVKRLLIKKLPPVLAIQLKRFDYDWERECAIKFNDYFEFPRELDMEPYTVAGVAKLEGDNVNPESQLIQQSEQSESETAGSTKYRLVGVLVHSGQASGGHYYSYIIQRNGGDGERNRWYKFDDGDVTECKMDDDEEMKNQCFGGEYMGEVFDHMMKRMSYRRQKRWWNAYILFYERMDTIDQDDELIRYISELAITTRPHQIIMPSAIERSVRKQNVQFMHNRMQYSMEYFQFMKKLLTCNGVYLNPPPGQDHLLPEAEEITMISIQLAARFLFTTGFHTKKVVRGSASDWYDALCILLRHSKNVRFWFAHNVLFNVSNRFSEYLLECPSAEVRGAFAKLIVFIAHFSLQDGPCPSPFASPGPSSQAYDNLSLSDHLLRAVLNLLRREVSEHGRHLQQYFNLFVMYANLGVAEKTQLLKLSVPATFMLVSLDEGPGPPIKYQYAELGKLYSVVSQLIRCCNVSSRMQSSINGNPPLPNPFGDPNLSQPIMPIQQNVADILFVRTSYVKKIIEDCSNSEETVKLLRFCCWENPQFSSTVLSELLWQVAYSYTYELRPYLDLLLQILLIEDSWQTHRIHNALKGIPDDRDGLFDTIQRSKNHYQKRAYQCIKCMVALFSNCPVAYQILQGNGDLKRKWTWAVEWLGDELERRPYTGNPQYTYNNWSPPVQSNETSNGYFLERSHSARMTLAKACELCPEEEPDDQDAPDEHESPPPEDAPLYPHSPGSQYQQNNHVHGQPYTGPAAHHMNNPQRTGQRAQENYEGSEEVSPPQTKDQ
Procedure, shortened: as §1

[10] = biological target: UniProt O00487
Chain of UniProt O00487 (O00487 whole entry): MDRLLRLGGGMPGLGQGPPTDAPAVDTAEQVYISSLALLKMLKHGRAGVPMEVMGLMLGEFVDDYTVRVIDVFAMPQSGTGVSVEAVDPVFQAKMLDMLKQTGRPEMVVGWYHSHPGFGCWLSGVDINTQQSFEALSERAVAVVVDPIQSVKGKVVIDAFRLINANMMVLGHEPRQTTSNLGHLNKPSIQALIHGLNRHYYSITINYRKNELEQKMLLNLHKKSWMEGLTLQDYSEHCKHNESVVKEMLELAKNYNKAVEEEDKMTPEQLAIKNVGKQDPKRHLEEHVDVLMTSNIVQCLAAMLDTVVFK
Procedure, shortened: as §1

Measured: log2 ratio of Biotin-Ahx-Ub-VS probe labelling

CNC(=O)C1CCN(C(=O)CCl)CC1
inactive: [1] 0.308 | [2] 0.0795 | [3] 0.356 | [4] -0.0361 | [5] -0.203 | [6] 0.32 | [7] -0.171 | [8] -0.00406 | [9] -0.107 | [10] 0.144
